Rows were chosen to be rich in hits. Some 9% of all compounds tested hit in one or more screens of this group.
HTT cytoprotect = cytoprotection in Huntington HTT-Q103 PC12 cell model; AID 1471; Potency, µM (top dose mostly 56.4 µM), inactives show cytoprotection (ATP increase), most hits filed as activators; PC12 HTT-Q103 induced, cytoprotection, ATP luminescence, 40 h; actives 0.14% (n = 230,000); note: % of control where 0% means no effect; nearly all actives have a fitted effect of over 45% in size
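Huntington model: PC12 line, ecdysone-inducible HTTQ103 exon1–GFP, tebufenozide 100 nM. Test articles in a dose series. Endpoint luminescence from cellular ATP.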
HPGD inh = HPGD (human) dehydrogenase inhibition | actives 4.3% (n = 150,000) | Potency, µM, inactives show at the top dose activity change, negative = inhibition, usual class: inhibitors | P15428 | purified HPGD, NADH fluorescence kinetic, PGE2 substrate; active = well fitted inhibition curve with a large enough effect, not every such curve was filed as active; inconclusive = small, poorly fitted or top-dose-only effect, or another doubt; inactive = no such curve, though single readings can be large or run the other way; note: % is set by controls: 0 for no effect and ±100 for the full control effect
Target sequence (P15428 whole entry, looked up): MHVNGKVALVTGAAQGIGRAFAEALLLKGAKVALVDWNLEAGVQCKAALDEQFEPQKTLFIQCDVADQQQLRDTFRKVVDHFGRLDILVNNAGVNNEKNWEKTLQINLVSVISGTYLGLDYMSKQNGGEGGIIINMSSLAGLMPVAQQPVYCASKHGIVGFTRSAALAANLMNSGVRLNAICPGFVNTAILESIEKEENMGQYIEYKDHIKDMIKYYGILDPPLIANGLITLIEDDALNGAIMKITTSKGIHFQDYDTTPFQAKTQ
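20 nM HPGD preincubated 15 min at room temperature with compound in 50 mM Tris-HCl pH 8, 0.01% Tween 20. Started with 1 mM NAD+ and 30 uM prostaglandin E2; NADH fluorescence (360/450 nm) read 5 times over 30-s intervals, last minus first.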
KinaseGlo FLuc = blocks Kinase-Glo luciferase, a counter-screen artifact; Kinase-Glo luciferase, ATP luminescence, 8 min; Potency, µM (top dose mostly 38.3 µM), without a hit: top-dose activity change, negative = inhibition, hits mostly inhibitors; actives 0.28% (n = 200,000); note: % is set by controls: 0 for no effect and ±100 for the full control effect; nearly all actives have a fitted effect of over 60% in size
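Recombinant Kinase-Glo luciferase, 10 uM ATP (linear range), luciferin; imidazole pH 7.2 / KCl / MgCl2 / Tween / BSA buffer; 8 min RT; luminescence.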
ALDH1A1 inh = ALDH1A1 (human) enzyme inhibition; Purified ALDH1A1, NADH fluorescence, propionaldehyde substrate; Potency, µM (series often up to 75.3 µM), for the others: at the highest dose activity, negative = inhibition, most hits filed as inhibitors; actives 7.3% (n = 220,000); AID 1030; active = well fitted inhibition curve with a large enough effect, not every such curve was filed as active; inconclusive = small, poorly fitted or top-dose-only effect, or another doubt; inactive = no such curve, though single readings can be large or run the other way;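 note: plate controls were no enzyme wells and a reference inhibitor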
Target sequence (P00352 whole entry, looked up): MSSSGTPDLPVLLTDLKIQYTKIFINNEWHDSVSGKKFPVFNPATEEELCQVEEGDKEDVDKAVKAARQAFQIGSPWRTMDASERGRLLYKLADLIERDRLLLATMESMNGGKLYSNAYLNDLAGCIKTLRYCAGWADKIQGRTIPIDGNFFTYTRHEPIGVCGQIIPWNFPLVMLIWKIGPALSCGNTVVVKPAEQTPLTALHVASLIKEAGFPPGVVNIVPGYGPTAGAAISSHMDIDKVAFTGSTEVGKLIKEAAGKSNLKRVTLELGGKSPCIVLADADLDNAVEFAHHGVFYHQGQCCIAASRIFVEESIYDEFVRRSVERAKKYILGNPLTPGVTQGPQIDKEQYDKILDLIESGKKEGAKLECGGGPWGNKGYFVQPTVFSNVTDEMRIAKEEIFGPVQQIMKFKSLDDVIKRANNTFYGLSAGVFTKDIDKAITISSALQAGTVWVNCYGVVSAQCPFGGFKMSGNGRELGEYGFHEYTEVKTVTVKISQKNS
HTT aggregate = inhibitors of mutant huntingtin aggregate formation in PC12 cells; actives 1.1% (n = 220,000); Potency, µM (doses to about 46.1 µM), without a hit: at the highest dose activity change, negative = inhibition, most hits filed as inhibitors; PC12 HttQ103-GFP aggregates, Acumen cytometry, 40 h; AID 1688; note: % is set by controls: 0 for no effect and ±100 for the full control effect; nearly all actives have a fitted effect of over 60% in size
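Aggregates are detected as GFP objects 1–25 µm with signal 6 STDEV over background in lysates of induced PC12 cells. These carry Huntingtin exon 1 with 103 glutamines fused to GFP under an ecdysone promoter; compounds titrated.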
LMNA splice mod = modulators of lamin A splicing | AID 1487 | HeLa LMNA splicing GFP/RFP minigene ratio, 48 h | Potency, µM (highest dose often 46.1 µM), for inactives: at the highest dose ratio change, negative = inhibition, most hits filed as inhibitors | actives 0.01% (n = 200,000); active = well fitted inhibition curve with a large enough effect in the signal ratio, with a control signal flat, not every such curve was filed as active; inconclusive = small, poorly fitted or top-dose-only effect, or effect the other way, or a change in a side signal; the % refers to the signal ratio; note: % is set by controls: 0 for no effect and ±100 for the full control effect
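S3 HeLa stable clones carrying a lamin A-EGFP splicing minigene plus DsRed2 were seeded at 600 cells/well in Opti-MEM with 2% FBS, pin-dosed and incubated 48 h at 37°C. Acumen cytometry (488 nm) gave the GFP/RFP total-intensity ratio.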
Starred values were filed as active, the others as inactive; ? = inconclusive; / = no result given; [ ] = remark or other dose. Unless noted, calls come from the whole dose curve; as a rule, active = well fitted curve in the direction sought with a large enough effect; inconclusive = small, poorly fitted or top-dose-only effect, or another doubt; inactive = no such curve, though single readings can be large; an effect the other way counts as inactive or inconclusive. Potency is the fitted concentration of half-maximal effect.

SMILES	HTT cytoprotect	HPGD inh	KinaseGlo FLuc	ALDH1A1 inh	HTT aggregate	LMNA splice mod
Cc1ccc(S(=O)(=O)NCCCNS(C)(=O)=O)cc1	10.6%	-5.9%	0.2%	?	-6.8%	-0.1%
Cc1ccc2nc(-c3ccc(NC(=O)CN4CCN(C(=O)c5ccco5)CC4)cc3)sc2c1	-5.9%[10 µM]	?	8.5%	?	1.9%	?
O=C(CCc1ccc(S(=O)(=O)NCc2ccccc2)cc1)NCc1ccco1	/	-14.9%	-3.1%	?	4.5%	?
CCc1c(C)nc2c(C)cccc2c1SCCC#N	9.3%[10 µM]	/	0.4%	7.94µM*	-13.6%[9.22 µM]	/
COc1cc(C=O)ccc1OCCSc1ccc(C)cc1	6.5%[10 µM]	17.8µM*	-0.1%	?	-13.6%	-16.6%
COc1cccc(NC(=S)N(CCCN2CCCC(C)C2)Cc2cccs2)c1 (configuration not stated)	-27.5%	/	0.1%	-3.6%	9.6%	-20.7%[46 µM]
Nc1ccc(S(=O)(=O)O)cc1	-4.7%	-10.1%	/	31.6µM*	/	/
O=C1C2CC=CCC2C(=O)N1c1ccc(N2CCN(c3ccccn3)CC2)c([N+](=O)[O-])c1 (configuration not stated)	-26.6%	/	0.8%	17.8µM*	-21.4%	/
O=C(NCc1ccccc1)c1ccc2c(=O)n(CCCN3CCCC3=O)c(=S)[nH]c2c1	7.3%	-10.7%	-1.0%	4.47µM*	-0.3%	11.5%
COc1ccc(CNC(=O)C2COc3ccccc3O2)cc1 (configuration not stated)	-10.6%[10 µM]	14.1µM*	3.6%	-3.1%	13.4%	-9.6%
COc1cc(OC)c(S(=O)(=O)Nc2ccc(C(=O)N3CCCC3)cc2)cc1NC(C)=O	-8.2%[10 µM]	/	-1.1%	-1.3%	-0.6%	/
Cc1ccc(S(=O)(=O)N2CCN(C(=S)NCCc3ccccc3)CC2)cc1	-18.7%	/	-2.2%	-13.2%	?	-21.1%[46 µM]
CC(Oc1cccc(Cl)c1)C(=O)NCCCCc1ccccc1 (configuration not stated)	18.0%[10 µM]	-4.7%	4.0%	?	-25.3%	-13.0%
O=C(NC1CCCC1)c1sc(=S)n2c1[nH]c(=O)c1ccccc12	-42.2%	-15.8%	-0.8%	?	8.91µM*	?
Cc1ccc(NC(=O)N/C=C/c2ccco2)cc1	-0.2%[10 µM]	-25.6%	3.4%	7.94µM*	19.3%	-1.9%
COc1cc(OC)cc(C(=O)N2CCN(C(=O)Cc3ccccc3)CC2)c1	-0.9%[10 µM]	/	-1.3%	-4.7%	-9.4%[9.22 µM]	2.7%[46 µM]
O=C(c1ccco1)N1CCN(Cc2ccccc2C(F)(F)F)CC1	15.5%[10 µM]	/	/	/	/	/
C/C(=N\Nc1nc(C)cc(C)n1)c1ccc(N2CCOCC2)cc1	3.4%[10 µM]	/	0.0%	-0.4%	11.2µM*	-26.6%[46 µM]
Cc1nc(CSc2n[nH]c(=O)n2-c2cccc(F)c2)cs1	20.3%[10 µM]	/	/	6.2%	-11.3%[9.22 µM]	/
COc1ccc(Cn2nnnc2C(c2ccc(N(C)C)cc2)N2CCC(C)CC2)cc1 (configuration not stated)	-11.2%[10 µM]	-15.0%	-2.8%	25.1µM*	5.3%	6.5%
COc1cccc(-n2cc(CN(C)Cc3nc(Cc4ccccc4)no3)cn2)c1	10.2%[10 µM]	/	/	-0.8%	5.5%[9.22 µM]	/
COc1ccc(N2CCN(c3oc(-c4ccco4)nc3C#N)CC2)cc1	-11.4%[0.074 µM]	-13.7%	2.8%	?	-8.4%	?
COc1ccc(C(=S)NC2CCCCC2)cc1	-89.4%	/	/	-6.1%	?	?
N#CCCn1cc(C(=O)O)c(-c2cc3ccccc3o2)n1	4.9%[10 µM]	-19.1%	5.7%	?	-5.2%	6.7%
COc1ccc(Cl)cc1Nc1nc(NCCO)nc(N2CCCC2)n1	-22.2%[10 µM]	-3.5%	0.8%	-5.8%	14.8%	-12.2%
SMILES	HTT cytoprotect	HPGD inh	KinaseGlo FLuc	ALDH1A1 inh	HTT aggregate	LMNA splice mod
COc1c(Br)cc2c(C)c(C(=O)O)oc2c1Br	-6.1%	14.1µM*	4.5%	?	-23.1%	?
CCN(CC)Cc1cc(C(C)=O)ccc1OCC(C)C	-27.6%	-2.7%	-1.4%	1.12µM*	-17.2%	3.4%
CC(=O)c1cc(C#N)c(SCCC(C)C)nc1C	-35.0%[0.074 µM]	-10.2%	2.5%	?	3.2%	21.9%
COC(=O)CNC(=O)[C@@]1(C)C=C[C@@H](Cc2ccccc2)N1C(C)=O	-14.2%	10µM*	-24.4%	22.4µM*	/	/
O=C(NCc1ccc2c(c1)OCO2)c1cccs1	-26.6%	28.2µM*	-1.7%	8.6%	-7.5%	0.9%
Cc1ccc(C(=O)CSc2nnc(-c3ccccc3N)n2C)cc1	-9.4%	-21.8%	-5.3%	11.2µM*	12.7%	?
Cc1ccc2c(CC(=O)NCc3ccco3)coc2c1C	-23.4%[10 µM]	2.82µM*	12.4%	25.1µM*	-4.2%	?
CCOc1ccc(-c2ccc(SCC)nn2)cc1	-199.2%	/	?	-15.7%	-4.3%	-2.2%[46 µM]
O=C(NCc1cccnc1)c1ccc(-c2ccc(Cl)cc2)o1	-11.6%[10 µM]	/	-3.6%	?	10.0%[9.22 µM]	?
CC1CC(NC(=O)c2cnc3n(c2=O)CCS3)CC(C)(C)C1 (configuration not stated)	-18.6%[10 µM]	/	/	/	-27.1%[9.22 µM]	/
Cc1cccc(NC(=O)CCSc2ccccn2)c1	6.1%[10 µM]	14.1µM*	3.1%	?	-3.0%	18.5%
COc1ccccc1CNC(=O)C1COc2ccccc2O1 (configuration not stated)	1.0%	15.8µM*	6.8%	4.0%	-22.8%	-10.0%
COc1cccc(-c2csc(NC(C)=O)n2)c1	-21.7%[10 µM]	?	0.2%	11.2µM*	?	-10.0%
CCN(CC)C(=O)C1CCN(Cc2cccc(OCc3ccccc3)c2)CC1	-6.6%[10 µM]	-9.5%	-0.5%	1.6%	-3.6%	?
COC(=O)c1cc(NCc2cccs2)ccc1N1CCOCC1	-7.5%	-8.5%	-1.5%	17.8µM*	-23.4%	-3.1%
COc1cc2c(C(=O)NCc3ccc4c(c3)OCO4)cn(CC(C)C)c(=O)c2cc1OC	-6.7%[10 µM]	-2.6%	1.5%	0.141µM*	-6.7%	-13.5%
COc1ccc2c(c1)C(=O)c1ccccc1CO2	-30.8%	35.5µM*	-23.9%	3.98µM*	-1.9%	20.0%
COc1ccc(NC(=O)c2ccc(COc3ccccc3)o2)cc1	-30.6%	-15.9%	-16.3%	?	-17.8%	11.1%
COc1ccc(-n2c3c(cc(C(=O)NNc4ccccc4)c2=O)C(=O)CC(C)(C)C3)cc1	-21.2%	/	10.3%	?	0.3%	/
C[C@]1(C(=O)O)C=C[C@@H](Cc2ccccc2)N1C(=O)c1ccccc1	/	-6.9%	-3.7%	11.4%	9.1%	-2.5%
